Many of the other results were omitted from the sample, so the strongest signals are more common in it than they were.
B1: STA (Solanum tuberosum), Q9S8M0 (protein)
chain: NASPPSPSPLPYPQCGMKKGGGKCIKTGECCSIWGWCGTTNAYCSPGYCQKQCPGPYPEGRCGWQANGKSCPTGTGQCCSNGGWCGTTSDYCASKNCQSQCKLPSPPPPPPPPSPPPPSPPSPPPPSPPPPPPPSPPPPSPPPPSPSPPPPPASPPPPPPALPYPQCGIKKGGGKCIKTGECCSIWGWCGTTNAYCSPGYCQKQCPGPYPEGRCGWQANGKSCPTGTGHCCSNAGWCGTTSDYCAPVNCQAQCNTTTLTSPIKNRMRGIESFMLNVV
B2: MMR (Homo sapiens), P22897 (protein)
chain: MRLPLLLVFASVIPGAVLLLDTRQFLIYNEDHKRCVDAVSPSAVQTAACNQDAESQKFRWVSESQIMSVAFKLCLGVPSKTDWVAITLYACDSKSEFQKWECKNDTLLGIKGEDLFFNYGNRQEKNIMLYKGSGLWSRWKIYGTTDNLCSRGYEAMYTLLGNANGATCAFPFKFENKWYADCTSAGRSDGWLWCGTTTDYDTDKLFGYCPLKFEGSESLWNKDPLTSVSYQINSKSALTWHQARKSCQQQNAELLSITEIHEQTYLTGLTSSLTSGLWIGLNSLSFNSGWQWSDRSPFRYLNWLPGSPSAEPGKSCVSLNPGKNAKWENLECVQKLGYICKKGNTTLNSFVIPSESDVPTHCPSQWWPYAGHCYKIHRDEKKIQRDALTTCRKEGGDLTSIHTIEELDFIISQLGYEPNDELWIGLNDIKIQMYFEWSDGTPVTFTKWLRGEPSHENNRQEDCVVMKGKDGYWADRGCEWPLGYICKMKSRSQGPEIVEVEKGCRKGWKKHHFYCYMIGHTLSTFAEANQTCNNENAYLTTIEDRYEQAFLTSFVGLRPEKYFWTGLSDIQTKGTFQWTIEEEVRFTHWNSDMPGRKPGCVAMRTGIAGGLWDVLKCDEKAKFVCKHWAEGVTHPPKPTTTPEPKCPEDWGASSRTSLCFKLYAKGKHEKKTWFESRDFCRALGGDLASINNKEEQQTIWRLITASGSYHKLFWLGLTYGSPSEGFTWSDGSPVSYENWAYGEPNNYQNVEYCGELKGDPTMSWNDINCEHLNNWICQIQKGQTPKPEPTPAPQDNPPVTEDGWVIYKDYQYYFSKEKETMDNARAFCKRNFGDLVSIQSESEKKFLWKYVNRNDAQSAYFIGLLISLDKKFAWMDGSKVDYVSWATGEPNFANEDENCVTMYSNSGFWNDINCGYPNAFICQRHNSSINATTVMPTMPSVPSGCKEGWNFYSNKCFKIFGFMEEERKNWQEARKACIGFGGNLVSIQNEKEQAFLTYHMKDSTFSAWTGLNDVNSEHTFLWTDGRGVHYTNWGKGYPGGRRSSLSYEDADCVVIIGGASNEAGKWMDDTCDSKRGYICQTRSDPSLTNPPATIQTDGFVKYGKSSYSLMRQKFQWHEAETYCKLHNSLIASILDPYSNAFAWLQMETSNERVWIALNSNLTDNQYTWTDKWRVRYTNWAADEPKLKSACVYLDLDGYWKTAHCNESFYFLCKRSDEIPATEPPQLPGRCPESDHTAWIPFHGHCYYIESSYTRNWGQASLECLRMGSSLVSIESAAESSFLSYRVEPLKSKTNFWIGLFRNVEGTWLWINNSPVSFVNWNTGDPSGERNDCVALHASSGFWSNIHCSSYKGYICKRPKIIDAKPTHELLTTKADTRKMDPSKPSSNVAGVVIIVILLILTGAGLAAYFFYKKRRVHLPQEGAFENTLYFNSQSSPGTSDMKDLVGNIEQNEHSVI

What was measured:
Experiment in all cases: glycan array binding signal (z-score within array); higher = stronger binding
Conditions in all cases: glycan notation: IUPAC condensed, linker removed
Fuc(a1-2)Gal(b1-3)GalNAc = biological target: Fuc(a1-2)Gal(b1-3)GalNAc
Procedure, shortened: (§1)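 From the Consortium for Functional Glycomics database, 3228 arrays were curated, keeping only those whose protein sequence was available. Binding is given as a within-array Z-score averaged across arrays sharing a protein sequence and across linkers. Negative Z-scores can be read as non-binding.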

Fuc(a1-2)Gal(b1-4)GlcNAc = biological target: Fuc(a1-2)Gal(b1-4)GlcNAc
Procedure, shortened: as §1

[1] = biological target: Fuc(a1-2)Gal(b1-4)GlcNAc(b1-3)Gal(b1-4)GlcNAc
Procedure, shortened: as §1

[2] = biological target: Fuc(a1-2)[Gal(a1-3)]Gal(b1-4)[Fuc(a1-3)]GlcNAc
Procedure, shortened: as §1

[3] = biological target: Gal(b1-3)GalNAc(b1-4)Gal(b1-4)Glc
Procedure, shortened: as §1

[4] = biological target: Gal(b1-3)[Fuc(a1-4)]GlcNAc(b1-3)Gal(b1-4)GlcNAc
Procedure, shortened: as §1

Gal(b1-4)Glc = biological target: Gal(b1-4)Glc
Procedure, shortened: as §1

[5] = biological target: Gal(b1-4)GlcNAc(b1-3)Gal(b1-4)Glc
Procedure, shortened: as §1

[6] = biological target: Gal(b1-4)GlcNAc(b1-3)Gal(b1-4)GlcNAc(b1-3)Gal(b1-4)GlcNAc
Procedure, shortened: as §1

[7] = biological target: Gal(b1-4)GlcNAc(b1-3)GalNAc
Procedure, shortened: as §1

[8] = biological target: GlcNAc(b1-4)GlcNAc(b1-4)GlcNAc(b1-4)GlcNAc(b1-4)GlcNAc(b1-4)GlcNAc
Procedure, shortened: as §1

[9] = biological target: Neu5Ac(a2-3)Gal(b1-3)[Fuc(a1-4)]GlcNAc(b1-3)Gal(b1-4)[Fuc(a1-3)]GlcNAc
Procedure, shortened: as §1

[10] = biological target: Neu5Ac(a2-3)GalNAc(b1-4)GlcNAc
Procedure, shortened: as §1

[11] = biological target: Neu5Ac(a2-6)Gal(b1-4)GlcNAc(b1-3)Gal(b1-4)[Fuc(a1-3)]GlcNAc(b1-3)Gal(b1-4)[Fuc(a1-3)]GlcNAc
Procedure, shortened: as §1

[12] = biological target: Neu5Gc(a2-3)Gal(b1-3)[Fuc(a1-4)]GlcNAc
Procedure, shortened: as §1

Neu5Gc(a2-3)Gal(b1-4)Glc = biological target: Neu5Gc(a2-3)Gal(b1-4)Glc
Procedure, shortened: as §1

[13] = biological target: Fuc(a1-2)Gal(b1-4)[Fuc(a1-3)]GlcNAc(b1-3)Gal(b1-4)[Fuc(a1-3)]GlcNAc
Procedure, shortened: as §1

Fuc(a1-2)GlcNAc = biological target: Fuc(a1-2)GlcNAc
Procedure, shortened: as §1

[14] = biological target: Fuc(a1-3)[Gal3S(b1-4)]GlcNAc
Procedure, shortened: as §1

[15] = biological target: Gal(b1-3)[Fuc(a1-4)]GlcNAc(b1-3)Gal(b1-4)[Fuc(a1-3)]GlcNAc
Procedure, shortened: as §1

[16] = biological target: Gal(b1-4)GlcNAc(b1-3)Gal(b1-4)[Fuc(a1-3)]GlcNAc(b1-3)Gal(b1-4)[Fuc(a1-3)]GlcNAc
Procedure, shortened: as §1

Gal3S(b1-4)Glc = biological target: Gal3S(b1-4)Glc
Procedure, shortened: as §1

Gal3S(b1-4)GlcNAc6S = biological target: Gal3S(b1-4)GlcNAc6S
Procedure, shortened: as §1

Gal3S6S(b1-4)GlcNAc6S = biological target: Gal3S6S(b1-4)GlcNAc6S
Procedure, shortened: as §1

[17] = biological target: GlcNAc(b1-2)Gal(b1-3)GalNAc
Procedure, shortened: as §1

Kdn(a2-3)Gal(b1-4)GlcNAc = biological target: Kdn(a2-3)Gal(b1-4)GlcNAc
Procedure, shortened: as §1

Man(a1-3)[Man(a1-6)]Man = biological target: Man(a1-3)[Man(a1-6)]Man
Procedure, shortened: as §1

[18] = biological target: Neu5Ac(a2-3)Gal(b1-3)GalNAc6S
Procedure, shortened: as §1

[19] = biological target: Neu5Ac(a2-3)Gal(b1-4)GlcNAc(b1-3)Gal(b1-4)GlcNAc
Procedure, shortened: as §1

[20] = biological target: Neu5Ac(a2-6)Gal(b1-4)GlcNAc(b1-2)Man(a1-3)[Neu5Ac(a2-6)Gal(b1-4)GlcNAc(b1-2)Man(a1-6)]Man(b1-4)GlcNAc(b1-4)GlcNAc
Procedure, shortened: as §1

[21] = biological target: Neu5Ac(a2-6)Gal(b1-4)GlcNAc6S
Procedure, shortened: as §1

[22] = biological target: Neu5Ac9Ac(a2-6)Gal(b1-4)GlcNAc
Procedure, shortened: as §1

Binder | glycan array binding signal (z-score) (Fuc(a1-2)Gal(b1-3)GalNAc) | glycan array binding signal (z-score) (Fuc(a1-2)Gal(b1-4)GlcNAc) | glycan array binding signal (z-score) [1] | glycan array binding signal (z-score) [2] | glycan array binding signal (z-score) [3] | glycan array binding signal (z-score) [4] | glycan array binding signal (z-score) (Gal(b1-4)Glc) | glycan array binding signal (z-score) [5] | glycan array binding signal (z-score) [6] | glycan array binding signal (z-score) [7] | glycan array binding signal (z-score) [8] | glycan array binding signal (z-score) [9] | glycan array binding signal (z-score) [10] | glycan array binding signal (z-score) [11] | glycan array binding signal (z-score) [12] | glycan array binding signal (z-score) (Neu5Gc(a2-3)Gal(b1-4)Glc) | glycan array binding signal (z-score) [13] | glycan array binding signal (z-score) (Fuc(a1-2)GlcNAc) | glycan array binding signal (z-score) [14] | glycan array binding signal (z-score) [15] | glycan array binding signal (z-score) [16] | glycan array binding signal (z-score) (Gal3S(b1-4)Glc) | glycan array binding signal (z-score) (Gal3S(b1-4)GlcNAc6S) | glycan array binding signal (z-score) (Gal3S6S(b1-4)GlcNAc6S) | glycan array binding signal (z-score) [17] | glycan array binding signal (z-score) (Kdn(a2-3)Gal(b1-4)GlcNAc) | glycan array binding signal (z-score) (Man(a1-3)[Man(a1-6)]Man) | glycan array binding signal (z-score) [18] | glycan array binding signal (z-score) [19] | glycan array binding signal (z-score) [20] | glycan array binding signal (z-score) [21] | glycan array binding signal (z-score) [22]
B1 | -0.582 | 2.12 | 2.12 | -0.593 | -0.595 | -0.584 | -0.586 | 1.35 | 2.26 | -0.564 | 2.18 | -0.589 | 2.22 | -0.578 | -0.58 | -0.591 | – | – | – | – | – | – | – | – | – | – | – | – | – | – | – | –
B2 | -0.435 | – | – | – | – | – | – | – | – | – | – | – | – | – | – | – | -0.234 | -0.407 | 2.96 | -0.37 | 0.283 | 3.67 | 3.5 | 3.58 | -0.453 | 0.013 | 3.57 | -0.344 | -0.439 | -0.418 | -0.155 | -0.397

— the supplement of paper PMC8728848
